# DRD3 agonist = D3 dopamine receptor (human) agonism; P35462; D3R DiscoveRx beta-arrestin cells, luminescence, 90 min; max activation, %; 410,000 compounds, 0.58% hits; AID 652048; in the data active = max activation above about 30%
# Target sequence (P35462 whole entry, looked up): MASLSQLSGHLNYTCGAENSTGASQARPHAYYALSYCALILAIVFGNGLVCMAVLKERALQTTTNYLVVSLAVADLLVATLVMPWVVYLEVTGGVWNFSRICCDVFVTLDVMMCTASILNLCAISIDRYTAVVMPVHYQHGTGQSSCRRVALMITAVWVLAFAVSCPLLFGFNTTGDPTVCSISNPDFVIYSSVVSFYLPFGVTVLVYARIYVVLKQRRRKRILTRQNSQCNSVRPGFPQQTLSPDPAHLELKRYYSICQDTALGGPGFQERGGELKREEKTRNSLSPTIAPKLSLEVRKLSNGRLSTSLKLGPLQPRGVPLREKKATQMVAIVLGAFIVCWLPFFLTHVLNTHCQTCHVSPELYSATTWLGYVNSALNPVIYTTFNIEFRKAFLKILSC
#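 Cells at 1500/well, incubated overnight, then treated with pinned compounds (dopamine as control) for 90 min at 37 degrees C. DiscoveRx reagent added for 30 - 60 minutes at room temperature; luminescence read.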
# a7 integrin act = integrin-mediated muscular dystrophy alleviation activation | AID 624291 | alpha7betagal myoblasts, beta-gal FDG fluorescence, 48 h | 350,000 compounds, 0.064% hits | Potency, µM (titrated, usually from 38.3 µM), hits mostly activators; active = well fitted activation curve with a large enough effect; inconclusive = small, poorly fitted or top-dose-only effect; inactive = no such curve, though single readings can be large or run the other way; also: nearly all actives have a fitted effect of over 60% in size
#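 Alpha7betagal+/- myoblasts (passage 13) were plated 16-24 hr, then exposed to compounds (1:260 dilution of DMSO stock) for 48 hours at 37C. After MPER lysis, β-galactosidase reporter activity was read as FDG fluorescence (ex 480/em 540) after 30 minutes.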
# DRD3 antagonist = D3 dopamine receptor (human) antagonism | D3R cells, DiscoveRx beta-arrestin luminescence, antagonist mode; hits give low values | max response, negative = inhibition, % | 360,000 compounds, 2.5% hits | AID 652054; in the data active = max response below about -50%; inconclusive = no clear call, values can overlap the other calls
#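 Cells plated overnight at 1500 cells/well, then exposed to library compounds with dopamine controls for 90 minutes at 37 degrees C. DiscoveRx reagent added for 30–60 minutes at room temperature; luminescence read, quantitative HTS format.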
# A number is an active result; i = inactive; ? = inconclusive; nt = not tested or not shown; [ ] = remark or other dose. An excerpt weighted towards active compounds, which were near 2.9% of everything screened.
SMILES,DRD3 agonist,a7 integrin act,DRD3 antagonist
Cc1noc(C)c1CSCC(=O)Oc1ccc(N(C)S(=O)(=O)c2ccc(Cl)cc2)cc1,36,i,i
Cc1nc2sc(C(c3ccc(Br)cc3)N3CC(C)OC(C)C3)c(O)n2n1 (stereo unspecified),i,i,i
CCOC(=O)Cn1c(CN2CCN(C(c3ccccc3)c3ccccc3)CC2)nc2c1c(=O)n(C)c(=O)n2C,i,i,i
O=C(CN1CCN(c2ccccn2)CC1)N1c2ccccc2CCc2ccccc21,i,i,-53.7
CCN(CC)CC(C)(C)C(=O)/C=C/c1ccc(/C=C/C(=O)C(C)(C)CN(CC)CC)cc1,i,i,-64
O=C(NCCN1CCc2ccccc2C1)Nc1ccc([N+](=O)[O-])cc1,i,i,i
Cc1cccc(-c2nc3ccccc3c(=O)n2NC(=O)c2cccs2)c1,i,i,i
OC(CC#CCN1CCCCC1)(c1ccccc1)c1ccccc1,i,i,-51.5
CCN1CCN(c2sc(S(=O)(=O)CC)nc2S(=O)(=O)c2ccc(Cl)cc2)CC1,i,i,-105
OC(COc1cccc2ccccc12)CN1CCOCC1 (stereo unspecified),i,i,i
COc1ccccc1NC(=O)c1cc2ccccc2o/c1=N\O,i,i,i
CCCCOC(=O)c1ccc(NC(=O)c2ccoc2C)cc1,i,i,i
CCN1C(=O)/C(=C/C=C2/SCCN2C)SC1=S,i,i,i
O=C(Nc1nc2ccccc2s1)c1cc(-c2ccco2)nc2ccccc12,i,i,i
CSc1nnc(-c2ccccc2)n1C,i,i,i
COC1(OC)N=C(N)C2(C#N)C(c3cccc(Oc4ccccc4)c3)C12C#N (stereo unspecified),i,i,-50
COc1ccc(C(CNc2ccc(S(C)(=O)=O)cc2[N+](=O)[O-])N(C)C)cc1OC (stereo unspecified),i,i,?
C=CCNC(=S)NNC(=O)c1cccn(Cc2ccc(Cl)c(Cl)c2)c1=O,i,i,?
COc1ccc(NC(=O)Nc2cccs2)cc1Cl,i,i,-63
O=C(NC1CC1)c1sc2ccccc2c1Cl,i,i,i
CCc1ccccc1NC(=O)C1=CN2CCS(=O)(=O)N=C2C=C1,i,i,i
COc1ccc2[nH]c3c(=O)n(Cc4ccc(C(=O)NCC5CCCO5)cc4)c(=S)[nH]c3c2c1 (stereo unspecified),i,i,i
CC(C)CN1CCC(C(=O)NC(c2ccc(F)cc2)c2ccc3ccccc3n2)CC1 (stereo unspecified),i,nt,?
CC(=O)Oc1ccc(C(=O)Nn2cnnc2)cc1,i,i,i
CC(=O)c1cccc(NC(=O)C2(C)Cc3c(-c4cccc(C(F)(F)F)c4)ccnc3O2)c1 (stereo unspecified),i,nt,i
SMILES,DRD3 agonist,a7 integrin act,DRD3 antagonist
O=C(NNC(=S)Nc1ccccc1)Nc1ccccc1,i,i,i
COc1ccc(-c2nc3n(n2)C(c2cccnc2)C(C(N)=O)=C(C)N3)cc1 (stereo unspecified),i,i,i
O=C(COc1cc2oc(=O)c3c(c2cc1Cl)CCCC3)N1C[C@H]2C[C@@H](C1)c1cccc(=O)n1C2,i,i,-58
CCOc1ccccc1NC(=O)c1c(Br)cnn1C,35,i,i
CC(=O)c1cccc(CN2CCN(C3CCCCC3)C(CCO)C2)c1 (stereo unspecified),i,i,-54.3
O=C(Nc1cccc(F)c1)N1CCc2nc(NCc3cccc(Oc4ccccc4)c3)ncc2C1,i,nt,i
COC(=O)Cc1csc(NC(=O)CSc2nncn2C)n1,i,i,i
Cc1nc(C(F)(F)F)c(C(=O)N/N=C(\N)c2ccccn2)s1,i,i,-52
Nc1ncnc2c1ncn2[C@H]1C[C@H](O)[C@@H](CO)O1,i,i,i
CN1C(C(=O)Nc2ccccn2)=C(O)c2sccc2S1(=O)=O,i,nt,i
O=C(COC(=O)C1CC2C=CC1C2)Nc1cccc(S(=O)(=O)N2CCCCC2)c1 (stereo unspecified),31,i,i
COc1ccc(OC)c(CN2CCCC(C(=O)N3CCCCC3)C2)c1 (stereo unspecified),i,i[7.66 µM],-77
CCOc1ccc(C2NC(=O)C(C#N)=C(S)N2c2ccc(OC)cc2)cc1OC (stereo unspecified),i,i,-68
CCS(=O)(=O)c1nc(S(=O)(=O)c2ccc(Cl)cc2)c(N2CCN(CCO)CC2)s1,i,i,i
O=S(=O)(NCCc1ccccc1)c1ccc(-n2cnnn2)cc1,i,i,i
Cc1ccc(C(=O)OCc2nc3ccsc3c(=O)[nH]2)o1,i,i,i
CCN1CCN(c2cc(N3CCc4ccccc4C3)c(F)cc2[N+](=O)[O-])CC1,i,i,-78.7
CC(C)c1ccccc1OCC(O)CN1CCN(S(=O)(=O)c2ccc([N+](=O)[O-])cc2)CC1 (stereo unspecified),i,?,-55
CCOC(=O)/C=C1\NC(=O)CS1,i,i,i
COC(=O)c1c(-c2ccc(Cl)cc2)noc1N1CCN(c2cccc(OC)c2)CC1,82,nt,nt
CCOC(=O)C1(CCOC)CCN(Cc2nc(-c3cccs3)oc2C)CC1,i,i,?
COc1ccc(CCNC2CCC(c3ccccc3)CC2)cc1 (stereo unspecified),i,i,-65
COc1cccc(CNc2nc3cc(-c4ccc(OC)c(OC)c4)sc3c(=O)n2C)c1,40,nt,i
CC(C)(C)C(=O)Nc1cc(S(=O)(=O)N2CCCCC2)ccc1N1CCCCC1,i,i,i
Cc1ccc(/C=C2\NC(=S)NC2=O)cc1[N+](=O)[O-],i,i,i
SMILES,DRD3 agonist,a7 integrin act,DRD3 antagonist
C=CCNC(=S)NNC(=O)c1cccn(Cc2ccc(Cl)cc2Cl)c1=O,i,i,-73
O=C(c1ccc(-c2ccccc2)cc1)C1CCCN(Cc2ccncc2)C1 (stereo unspecified),i,i,i
Cc1ccc(Cn2ccc(NC(=O)c3cc(-c4ccco4)on3)n2)cc1,i,i,i
Cc1ccc(-n2nc3c(c2NC(=O)c2cccs2)CS(=O)(=O)C3)cc1,i,i,i
COc1ccc(C(=O)COC(=O)c2sc(C)nc2C)cc1OC,i,i,i
COc1ccc(OC)c(CN2CCN(S(=O)(=O)c3ccccc3)CC2)c1,i,i,i
CCOc1ccc(-n2c(=S)sc3c(=O)[nH]c(SCC(=O)NC4CCCCC4)nc32)cc1,i,i,i
COc1ccccc1C1NC(c2ccccc2OC)C(C)C(=O)C1C (stereo unspecified),i,i[7.66 µM],i
COc1ccc(NC(=O)CO/N=C2\CCCc3nonc32)cc1,i,i,?
COc1ccc(C2C(C(=O)NCC3CCCO3)CCC(=O)N2c2ccc3c(c2)OCO3)cc1 (stereo unspecified),i,i,i
CCOC(=O)[C@H](CCc1ccccc1)N[C@@H](C)C(=O)N1CCC[C@@H]1C(=O)O,74,nt,i
O=S(=O)(N(Cc1ccccc1)[C@@H](CO)Cc1ccccc1)N(Cc1ccccc1)[C@@H](CO)Cc1ccccc1,84,i,i

# Assay outcomes deposited in PubChem BioAssay by National Center for Advancing Translational Sciences (NCATS).
